What all share (test): DAPPL (digital affinity profiling via proximity ligation, sequencing); 10 mM Tris-HCl pH 7.5, 50 mM NaCl, 1 mM DTT, 4% glycerol, room temperature, 30 min; GST-TFs on glutathione beads, 16-mer random dsDNA library, 0.1% formaldehyde crosslink after washing; high values mean tight binding
In one assay the target is T1, FEV (Homo sapiens, UniProt Q99581 1-238).
T1 sequence: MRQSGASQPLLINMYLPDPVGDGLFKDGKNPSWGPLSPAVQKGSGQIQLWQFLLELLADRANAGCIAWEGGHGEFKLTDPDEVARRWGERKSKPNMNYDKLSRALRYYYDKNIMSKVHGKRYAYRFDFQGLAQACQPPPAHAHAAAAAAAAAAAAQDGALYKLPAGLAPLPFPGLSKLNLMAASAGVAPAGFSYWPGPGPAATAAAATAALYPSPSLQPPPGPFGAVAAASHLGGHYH
Conditions: protein: recombinant; tags: N-terminal GST; dsDNA, one strand shown. Put shortly:
(§1)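 Human transcription factors fused to GST were expressed in yeast, captured on glutathione beads, given DNA barcodes and pooled with a GST-only negative control. Pools were incubated with 200 nmole of a 16-mer random double-stranded DNA library in Tris/NaCl/DTT/glycerol buffer at room temperature for 30 min. They were then washed, crosslinked with 0.1% formaldehyde, proximity-ligated (BsaI/T4 ligase, 1 h, 37 °C), PCR-amplified and sequenced on an Illumina NextSeq500. Binding signal is each 6-mer's read frequency for a factor divided by its frequency for the GST control.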

The target of a further assay is ETV5 (Homo sapiens, UniProt P41161 1-510). Conditions: protein: recombinant; tags: N-terminal GST; dsDNA, one strand shown. A digest of the protocol:
as §1

The next assay addresses HSF1 (Homo sapiens, UniProt Q00613 1-529). Conditions: protein: recombinant; tags: N-terminal GST; chain copies: 3; dsDNA, one strand shown. A digest of the protocol: as §1
For a further assay, the target named is T2, SPIC (Homo sapiens, UniProt Q8N5J4 1-248).
T2 sequence: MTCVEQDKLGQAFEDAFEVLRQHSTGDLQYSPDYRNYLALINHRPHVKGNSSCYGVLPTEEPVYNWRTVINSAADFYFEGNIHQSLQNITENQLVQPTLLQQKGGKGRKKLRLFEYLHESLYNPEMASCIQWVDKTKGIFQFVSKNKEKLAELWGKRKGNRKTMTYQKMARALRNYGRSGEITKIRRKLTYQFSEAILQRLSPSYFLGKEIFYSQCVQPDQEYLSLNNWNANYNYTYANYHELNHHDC
The following applies: protein: recombinant; tags: N-terminal GST; dsDNA, one strand shown. A digest of the protocol:
as §1

In another assay the target is ELF4 (Homo sapiens, UniProt Q99607 1-663). Conditions: protein: recombinant; tags: N-terminal GST; dsDNA, one strand shown. A digest of the protocol:
as §1

The target of the next assay is T3, ELK4 (Homo sapiens, UniProt P28324-2 1-405).
T3 sequence: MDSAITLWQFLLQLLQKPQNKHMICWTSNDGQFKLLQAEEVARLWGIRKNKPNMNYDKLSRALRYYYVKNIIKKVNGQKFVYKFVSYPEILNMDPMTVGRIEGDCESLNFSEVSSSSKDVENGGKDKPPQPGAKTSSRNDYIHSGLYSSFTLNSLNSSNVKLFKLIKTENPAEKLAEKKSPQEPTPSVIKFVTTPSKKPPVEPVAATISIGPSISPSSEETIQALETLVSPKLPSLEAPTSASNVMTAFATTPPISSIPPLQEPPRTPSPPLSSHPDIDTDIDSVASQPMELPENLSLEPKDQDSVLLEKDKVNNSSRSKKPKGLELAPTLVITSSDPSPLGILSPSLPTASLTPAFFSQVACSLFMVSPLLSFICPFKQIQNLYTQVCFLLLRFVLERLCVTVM
The following applies: protein: recombinant; tags: N-terminal GST; dsDNA, one strand shown. Put shortly:
as §1

Another assay addresses T4, ETV2 (Homo sapiens, UniProt O00321 1-342).
T4 sequence: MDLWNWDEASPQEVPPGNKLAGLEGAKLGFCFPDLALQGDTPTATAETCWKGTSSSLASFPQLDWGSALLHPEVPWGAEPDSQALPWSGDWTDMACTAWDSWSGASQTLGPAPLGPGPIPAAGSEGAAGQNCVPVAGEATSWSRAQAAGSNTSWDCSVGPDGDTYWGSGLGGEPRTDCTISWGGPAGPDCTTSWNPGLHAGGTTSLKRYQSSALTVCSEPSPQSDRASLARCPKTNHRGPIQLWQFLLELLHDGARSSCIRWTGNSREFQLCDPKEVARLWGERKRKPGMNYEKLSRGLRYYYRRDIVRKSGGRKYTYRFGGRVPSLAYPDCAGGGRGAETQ
The following applies: protein: recombinant; tags: N-terminal GST; dsDNA, one strand shown. Put shortly: as §1

The next assay addresses T5, ELF3 (Homo sapiens, UniProt P78545 1-371).
T5 sequence: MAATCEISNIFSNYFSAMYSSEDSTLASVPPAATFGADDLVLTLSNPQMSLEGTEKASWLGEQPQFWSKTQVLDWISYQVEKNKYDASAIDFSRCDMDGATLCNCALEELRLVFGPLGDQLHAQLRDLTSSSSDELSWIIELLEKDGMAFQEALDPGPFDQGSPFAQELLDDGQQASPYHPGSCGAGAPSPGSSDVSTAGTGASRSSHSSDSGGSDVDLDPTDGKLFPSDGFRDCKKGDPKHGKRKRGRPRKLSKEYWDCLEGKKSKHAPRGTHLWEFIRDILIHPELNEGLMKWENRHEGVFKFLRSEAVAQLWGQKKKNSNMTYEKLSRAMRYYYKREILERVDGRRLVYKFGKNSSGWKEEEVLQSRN
Conditions: protein: recombinant; tags: N-terminal GST; dsDNA, one strand shown. Put shortly:
as §1

The next assay deals with CRX (Homo sapiens, UniProt O43186 1-299). Conditions: protein: recombinant; tags: N-terminal GST; dsDNA, one strand shown. Put shortly:
as §1

A further assay addresses ETV1 (Homo sapiens, UniProt P50549 1-477). Conditions: protein: recombinant; tags: N-terminal GST; dsDNA, one strand shown. A digest of the protocol:
as §1

Sequence of ELF4 (Q99607 whole entry): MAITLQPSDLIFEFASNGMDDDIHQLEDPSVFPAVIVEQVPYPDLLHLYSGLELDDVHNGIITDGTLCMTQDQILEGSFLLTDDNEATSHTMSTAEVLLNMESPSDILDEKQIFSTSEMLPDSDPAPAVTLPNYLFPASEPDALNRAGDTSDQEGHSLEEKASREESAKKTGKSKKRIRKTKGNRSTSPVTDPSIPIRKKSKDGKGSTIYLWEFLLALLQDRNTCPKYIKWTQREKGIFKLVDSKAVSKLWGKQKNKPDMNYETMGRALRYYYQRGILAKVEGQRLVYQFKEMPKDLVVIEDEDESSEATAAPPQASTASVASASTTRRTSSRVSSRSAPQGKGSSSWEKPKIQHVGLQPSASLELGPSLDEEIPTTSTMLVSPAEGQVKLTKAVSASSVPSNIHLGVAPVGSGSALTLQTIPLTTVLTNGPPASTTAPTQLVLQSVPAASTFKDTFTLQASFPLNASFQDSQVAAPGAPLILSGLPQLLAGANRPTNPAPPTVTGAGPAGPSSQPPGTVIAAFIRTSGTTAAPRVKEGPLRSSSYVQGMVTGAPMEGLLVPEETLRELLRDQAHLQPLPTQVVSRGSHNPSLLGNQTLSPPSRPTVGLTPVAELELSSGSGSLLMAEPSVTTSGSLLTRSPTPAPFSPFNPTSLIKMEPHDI
Sequence of HSF1 (Q00613 whole entry): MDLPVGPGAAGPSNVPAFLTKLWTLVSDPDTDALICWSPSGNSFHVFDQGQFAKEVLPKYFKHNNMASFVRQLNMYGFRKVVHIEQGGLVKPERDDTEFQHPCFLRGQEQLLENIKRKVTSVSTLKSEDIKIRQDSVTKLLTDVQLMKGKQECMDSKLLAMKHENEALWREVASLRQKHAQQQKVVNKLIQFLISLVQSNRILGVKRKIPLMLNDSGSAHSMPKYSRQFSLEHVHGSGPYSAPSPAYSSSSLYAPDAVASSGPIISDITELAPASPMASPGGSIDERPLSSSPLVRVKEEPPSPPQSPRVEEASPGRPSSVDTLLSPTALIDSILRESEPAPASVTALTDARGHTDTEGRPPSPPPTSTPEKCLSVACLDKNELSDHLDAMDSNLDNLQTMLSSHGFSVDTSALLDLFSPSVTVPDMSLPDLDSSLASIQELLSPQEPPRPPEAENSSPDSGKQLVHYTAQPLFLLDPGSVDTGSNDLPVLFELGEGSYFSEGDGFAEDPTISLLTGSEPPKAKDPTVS
Sequence of ETV5 (P41161 whole entry): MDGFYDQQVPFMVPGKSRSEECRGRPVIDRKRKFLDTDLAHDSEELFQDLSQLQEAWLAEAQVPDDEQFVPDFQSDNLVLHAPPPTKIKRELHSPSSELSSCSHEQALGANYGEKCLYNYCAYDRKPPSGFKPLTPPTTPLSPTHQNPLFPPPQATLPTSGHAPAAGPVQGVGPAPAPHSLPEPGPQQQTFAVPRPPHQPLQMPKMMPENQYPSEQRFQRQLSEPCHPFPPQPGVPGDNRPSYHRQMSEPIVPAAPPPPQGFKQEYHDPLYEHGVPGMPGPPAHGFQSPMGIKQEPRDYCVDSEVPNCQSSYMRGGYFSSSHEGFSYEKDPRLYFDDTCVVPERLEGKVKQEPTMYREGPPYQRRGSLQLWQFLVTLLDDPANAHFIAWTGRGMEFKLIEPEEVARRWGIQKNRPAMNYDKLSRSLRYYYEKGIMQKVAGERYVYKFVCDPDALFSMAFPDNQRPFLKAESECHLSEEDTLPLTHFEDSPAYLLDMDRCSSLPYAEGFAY
Sequence of CRX (O43186 whole entry): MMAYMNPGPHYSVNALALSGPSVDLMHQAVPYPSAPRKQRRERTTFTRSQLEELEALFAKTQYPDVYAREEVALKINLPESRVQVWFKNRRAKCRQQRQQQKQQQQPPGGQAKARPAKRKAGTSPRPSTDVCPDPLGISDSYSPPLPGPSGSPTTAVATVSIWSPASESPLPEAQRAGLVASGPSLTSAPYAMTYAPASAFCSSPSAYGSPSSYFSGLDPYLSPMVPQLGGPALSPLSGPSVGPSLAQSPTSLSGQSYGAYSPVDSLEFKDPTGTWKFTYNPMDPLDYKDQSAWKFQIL
Sequence of ETV1 (P50549 whole entry): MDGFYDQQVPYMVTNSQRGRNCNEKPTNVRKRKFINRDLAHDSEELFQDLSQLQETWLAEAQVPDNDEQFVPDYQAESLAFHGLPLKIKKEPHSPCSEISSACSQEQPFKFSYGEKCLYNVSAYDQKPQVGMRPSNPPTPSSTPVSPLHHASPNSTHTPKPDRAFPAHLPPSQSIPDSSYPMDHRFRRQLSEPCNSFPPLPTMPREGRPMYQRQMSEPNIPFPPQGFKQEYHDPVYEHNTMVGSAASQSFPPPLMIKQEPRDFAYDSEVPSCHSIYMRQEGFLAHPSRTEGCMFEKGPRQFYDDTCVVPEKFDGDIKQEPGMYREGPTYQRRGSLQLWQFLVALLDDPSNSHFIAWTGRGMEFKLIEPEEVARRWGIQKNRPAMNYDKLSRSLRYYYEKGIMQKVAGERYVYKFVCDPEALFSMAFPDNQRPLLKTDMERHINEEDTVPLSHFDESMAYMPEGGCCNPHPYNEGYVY

Take TTGCGA: the binding signal with FEV was 1.08 fold enrichment (6-mer frequency, TF over GST control); in the assay with ETV5, 1.15 fold enrichment (6-mer frequency, TF over GST control); with HSF1, 1.24 fold enrichment (6-mer frequency, TF over GST control); in the assay with SPIC, 1.35 fold enrichment (6-mer frequency, TF over GST control); with ELF4, 1.14 fold enrichment (6-mer frequency, TF over GST control); with ELK4, 1.11 fold enrichment (6-mer frequency, TF over GST control). Moreover, the binding signal is 1.1 fold enrichment (6-mer frequency, TF over GST control) with ETV2; 1.16 fold enrichment (6-mer frequency, TF over GST control) with ELF3; 1.15 fold enrichment (6-mer frequency, TF over GST control) with CRX; 1.15 fold enrichment (6-mer frequency, TF over GST control) with ETV1.
As to GTTCTC, the binding signal was 1.32 fold enrichment (6-mer frequency, TF over GST control) with FEV; 1.32 fold enrichment (6-mer frequency, TF over GST control) with ETV5; 2.29 fold enrichment (6-mer frequency, TF over GST control) in the assay with HSF1; 1.36 fold enrichment (6-mer frequency, TF over GST control) with SPIC; 1.28 fold enrichment (6-mer frequency, TF over GST control) with ELF4; 1.27 fold enrichment (6-mer frequency, TF over GST control) in the assay with ELK4. The binding signal was 1.33 fold enrichment (6-mer frequency, TF over GST control) with ETV2; 1.3 fold enrichment (6-mer frequency, TF over GST control) with ELF3; 1.28 fold enrichment (6-mer frequency, TF over GST control) with CRX; 1.34 fold enrichment (6-mer frequency, TF over GST control) in the assay with ETV1.
On to ATGAGC, for which the binding signal in the assay with FEV is 1.24 fold enrichment (6-mer frequency, TF over GST control); with ETV5, 1.23 fold enrichment (6-mer frequency, TF over GST control); with HSF1, 1.13 fold enrichment (6-mer frequency, TF over GST control); in the assay with SPIC, 1.29 fold enrichment (6-mer frequency, TF over GST control); in the assay with ELF4 it was 1.29 fold enrichment (6-mer frequency, TF over GST control); with ELK4, 1.26 fold enrichment (6-mer frequency, TF over GST control). Also, the binding signal was 1.3 fold enrichment (6-mer frequency, TF over GST control) in the assay with ETV2; 1.35 fold enrichment (6-mer frequency, TF over GST control) with ELF3; 1.31 fold enrichment (6-mer frequency, TF over GST control) in the assay with CRX; 1.14 fold enrichment (6-mer frequency, TF over GST control) with ETV1.
As to TAGTGG, the binding signal with FEV was 1.21 fold enrichment (6-mer frequency, TF over GST control); with ETV5, 1.11 fold enrichment (6-mer frequency, TF over GST control); with HSF1, 1.33 fold enrichment (6-mer frequency, TF over GST control); in the assay with SPIC, 1.24 fold enrichment (6-mer frequency, TF over GST control); with ELF4, 1.15 fold enrichment (6-mer frequency, TF over GST control); in the assay with ELK4 it was 1.37 fold enrichment (6-mer frequency, TF over GST control). For the same sequence, the binding signal with ETV2 is 1.15 fold enrichment (6-mer frequency, TF over GST control); with ELF3, 1.1 fold enrichment (6-mer frequency, TF over GST control); in the assay with CRX, 1.52 fold enrichment (6-mer frequency, TF over GST control); in the assay with ETV1, 1.14 fold enrichment (6-mer frequency, TF over GST control).
For the sequence TTATTG, the binding signal was 1.28 fold enrichment (6-mer frequency, TF over GST control) with FEV; 1.32 fold enrichment (6-mer frequency, TF over GST control) with ETV5; 1.71 fold enrichment (6-mer frequency, TF over GST control) in the assay with HSF1; 1.29 fold enrichment (6-mer frequency, TF over GST control) with SPIC; 1.36 fold enrichment (6-mer frequency, TF over GST control) with ELF4; 1.43 fold enrichment (6-mer frequency, TF over GST control) with ELK4. The binding signal in the assay with ETV2 was 1.33 fold enrichment (6-mer frequency, TF over GST control); in the assay with ELF3, 1.35 fold enrichment (6-mer frequency, TF over GST control); in the assay with CRX, 2.35 fold enrichment (6-mer frequency, TF over GST control); in the assay with ETV1, 1.24 fold enrichment (6-mer frequency, TF over GST control).
CTTTGG: the binding signal in the assay with FEV was 1.15 fold enrichment (6-mer frequency, TF over GST control); with ETV5, 1.17 fold enrichment (6-mer frequency, TF over GST control); with HSF1, 1.26 fold enrichment (6-mer frequency, TF over GST control); in the assay with SPIC, 1.17 fold enrichment (6-mer frequency, TF over GST control); in the assay with ELF4, 1.16 fold enrichment (6-mer frequency, TF over GST control); with ELK4, 1.02 fold enrichment (6-mer frequency, TF over GST control). The binding signal with ETV2 is 1.27 fold enrichment (6-mer frequency, TF over GST control); with ELF3 it was 1.23 fold enrichment (6-mer frequency, TF over GST control); in the assay with CRX, 1.29 fold enrichment (6-mer frequency, TF over GST control); with ETV1, 1.17 fold enrichment (6-mer frequency, TF over GST control).
In the case of TTTCCG, the binding signal is 5.31 fold enrichment (6-mer frequency, TF over GST control) in the assay with FEV; 4.02 fold enrichment (6-mer frequency, TF over GST control) in the assay with ETV5; 1.48 fold enrichment (6-mer frequency, TF over GST control) in the assay with HSF1; 3.86 fold enrichment (6-mer frequency, TF over GST control) with SPIC; 3.35 fold enrichment (6-mer frequency, TF over GST control) with ELF4; 2.97 fold enrichment (6-mer frequency, TF over GST control) with ELK4. In addition, the binding signal in the assay with ETV2 is 3.65 fold enrichment (6-mer frequency, TF over GST control); with ELF3, 3.54 fold enrichment (6-mer frequency, TF over GST control); in the assay with CRX, 1.39 fold enrichment (6-mer frequency, TF over GST control); in the assay with ETV1, 3.76 fold enrichment (6-mer frequency, TF over GST control).
Turning to TTACTC, the binding signal in the assay with FEV is 1.21 fold enrichment (6-mer frequency, TF over GST control); in the assay with ETV5, 1.24 fold enrichment (6-mer frequency, TF over GST control); with HSF1 it was 1.49 fold enrichment (6-mer frequency, TF over GST control); in the assay with SPIC, 1.24 fold enrichment (6-mer frequency, TF over GST control); in the assay with ELF4 it was 1.29 fold enrichment (6-mer frequency, TF over GST control); in the assay with ELK4, 1.34 fold enrichment (6-mer frequency, TF over GST control). For the same sequence, the binding signal with ETV2 was 1.37 fold enrichment (6-mer frequency, TF over GST control); with ELF3, 1.43 fold enrichment (6-mer frequency, TF over GST control); with CRX it was 1.91 fold enrichment (6-mer frequency, TF over GST control); in the assay with ETV1 it was 1.32 fold enrichment (6-mer frequency, TF over GST control).
